Assay results from PubChem BioAssay (NCI).
About 79,000 compounds went through this panel and 15% of them were active in at least one assay; those are over-represented in the sample as a whole. Rule as the data show it: active = growth inhibition above about 70%; inactive = the rest.

Columns and labels:
[1] = NCI Yeast Anticancer Drug Screen. Data for the rad50 strain (AID 155);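 also: 0% = growth of vehicle-only cultures of the same strain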; details: S. cerevisiae rad50 strain growth inhibition; at 50.0 µM; stronger effect = higher value
In short: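 Yeast carrying a defined DNA repair defect were exposed to test compounds, and growth was compared with vehicle-treated controls to give percent inhibition.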

[2] = NCI Yeast Anticancer Drug Screen. Data for the mec2-1 strain (AID 157); details: S. cerevisiae mec2-1 strain, at 50.0 µM, stronger effect = higher value
In short: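 mec2-1 yeast strain, carrying an alteration in DNA damage repair or cell cycle control, was exposed to compounds; growth inhibition was measured relative to vehicle-treated controls.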

[3] = NCI Yeast Anticancer Drug Screen. Data for the sgs1 mgt1 strain (AID 161);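 also: 0% = growth of cultures given vehicle only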; details: S. cerevisiae sgs1 mgt1 strain, at 50.0 µM, stronger effect = higher value
In short: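 Yeast cells carrying a defined DNA-repair defect were exposed to test compounds. Growth inhibition was measured relative to vehicle-treated controls.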

[4] = NCI Yeast Anticancer Drug Screen. Data for the cln2 rad14 strain (AID 165);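 also: 0% = growth equal to vehicle treated cultures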; details: S. cerevisiae cln2 rad14 strain, at 50.0 µM, stronger effect = higher value
In short: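 Yeast carrying cln2 and rad14 alterations (cell cycle control and DNA damage repair) were exposed to compounds. Growth inhibition was measured against vehicle-treated controls.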

[5] = NCI Yeast Anticancer Drug Screen. Data for the bub3 strain (AID 167); details: S. cerevisiae bub3 mutant strain, at 50.0 µM, stronger effect = higher value
In short: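 Compounds were applied to a genetically altered yeast strain carrying a cell-cycle control defect. Growth inhibition was scored against vehicle-treated controls.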

[6] = NCI Yeast Anticancer Drug Screen. Data for the mlh1 rad18 strain (AID 175); details: S. cerevisiae mlh1 rad18 strain growth inhibition; at 50.0 µM; stronger effect = higher value
In short: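 Growth inhibition of the yeast strain was measured after compound exposure and expressed relative to vehicle-treated controls. The strain carries defined defects in DNA damage repair.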

Measured: growth inhibition

O=c1c(-c2ccc3c(c2)OCO3)coc2cc(O)ccc12
inactive: [1] -2.9% | [2] -0.85% | [3] 18.9% | [4] 13.7% | [5] 11.6% | [6] 23.1%

C=CCCCCCCCCC1OCC(CC)C(CCC)O1 (configuration not stated)
inactive: [1] 5.65% | [2] 10.1% | [3] -2.8% | [4] 47.5% | [5] 26.5% | [6] 39.3%

COc1cc(C(=O)n2ncc(C(C)=O)c2C)cc(OC)c1OC
inactive: [1] -3.75% | [2] -17.5% | [3] 12.9% | [4] 10.9% | [5] 0.3% | [6] 8.45%

COC(=O)/C(=N\NC(C)(C)C)C(C(=O)C(=O)Nc1cc(C)ccc1C)c1nc2ccccc2[nH]c1=O (configuration not stated)
inactive: [1] -18.8% | [2] -6.9% | [3] -1.5% | [4] 18.8% | [5] -7.95% | [6] -17.8%

O=C(O)/C=C(\Br)C(=O)O
inactive: [1] 16.1% | [2] -4.1% | [3] -1% | [4] -11.4% | [5] -5.4% | [6] 5.3%

CC(=O)NCCC(=O)NCCSC(C)=O
inactive: [1] -15% | [2] -12% | [3] 18.9% | [4] 6.15% | [5] -3.35% | [6] 9.25%

COC(=O)c1[nH]c(=O)c(C#N)c(C(=O)OC)c1-c1ccc(F)cc1
inactive: [1] -4.55% | [2] -24.5% | [3] -15.4% | [4] -2% | [5] -21.2% | [6] -0.05%

CCN(CC)C(=O)C1=C(C)NC(C)=C(C(=O)N(CC)CC)C1
inactive: [1] -36.7% | [2] -55% | [3] -18.6% | [4] -22.1% | [5] -8.35% | [6] -68.5%

COc1ccccc1-c1cc(=O)c2cc(C)c(C)c(C(=O)O)c2o1
inactive: [1] 7.05% | [2] 3.95% | [3] 18.6% | [4] 29.7% | [5] 7.35% | [6] 11.8%

Clc1ccc(Cl)c(N=Nc2cc3c4c(c2)CCN4CCC3)c1
inactive: [1] -34% | [2] -35.1% | [3] -15.2% | [4] -16.3% | [5] -10.8% | [6] -18.8%

O=[N+]([O-])c1ccc(/C=N/Nc2cnnc(Cl)c2Cl)cc1
inactive: [1] -0.6% | [2] 1.75% | [3] -1.95% | [4] -33% | [5] 2.45% | [6] 1.65%

N#Cc1c(F)c(F)c(Oc2c(F)c(F)c(F)c(F)c2F)c(F)c1Oc1c(F)c(F)c(F)c(F)c1F
inactive: [1] -1.1% | [2] 11% | [3] -11.8% | [4] 9% | [5] -0.3% | [6] 5.8%

C=CCn1c(=O)n(CC=C)c(=O)n(CC=C)c1=O
inactive: [1] 7.4% | [2] 14.3% | [3] -5.35% | [4] -26.6% | [5] -10.3% | [6] -10.8%

CCCCOC(=O)C(C)C(=O)CCC(C)CC (configuration not stated)
inactive: [1] 4.55% | [2] 2.6% | [3] -1.1% | [4] -7.05% | [5] 8.2% | [6] 3.85%

O=C(NC(Cc1ccccc1)C(=O)O)Oc1ccc2ccccc2c1 (configuration not stated)
inactive: [1] 2.9% | [2] 8.25% | [3] 6.1% | [4] -0.95% | [5] -4.8% | [6] -5.2%

C[CH2][Sn]([CH2]C)([O]C(=O)c1cccc(F)c1)[O][Sn]([CH2]C)([CH2]C)[O]C(=O)c1cccc(F)c1
inactive: [1] 31.4% | [2] 3.3% | [3] 5.85% | [4] 16.4% | [5] 13.6% | [6] 0.45%

CSc1nc(NC2OCC(O)C(O)C2O)c(C(C)=O)c(=O)n1C (configuration not stated)
inactive: [1] 3.7% | [2] -7.35% | [3] 8.2% | [4] -1.95% | [5] -33.4% | [6] 4.4%

N#Cc1ccc(OCc2nc(N)nc(N)c2-c2ccc(Cl)cc2)cc1
inactive: [1] -4.4% | [2] 5.35% | [3] -16.4% | [4] -10% | [5] 20.8% | [6] 14.8%

Cn1c(=O)c2c(nc3sc4nc5ccccc5nc4n32)n(C)c1=O
inactive: [1] -9.7% | [2] -15.9% | [3] -5.45% | [4] -25.4% | [5] -30.4% | [6] 13.1%

O=Cc1ccc(O)c(C(=O)O)c1
inactive: [1] 8.6% | [2] 5.8% | [3] 15.3% | [4] 21.1% | [5] 21.1% | [6] 2%

O=C(Nc1ccc(Cl)cc1)C(=O)C1=C(O)c2ccccc2OC1
inactive: [1] 16.9% | [2] -5.95% | [3] -12.3% | [4] 11.4% | [5] -4.95% | [6] 9.15%

O=C(O)C12CCCC(CCC1)C2
inactive: [1] -2.2% | [2] 1.05% | [3] -3.8% | [4] -4.35% | [5] -0.2% | [6] -0.55%

[B-]([C+]1CCCCC1)N1C=CC=CC1
inactive: [1] 1.2% | [2] 1.4% | [3] 15.7% | [4] -4.75% | [5] 4.95% | [6] -2.1%

O=C(O)/C=C/c1ccccc1Cl
inactive: [1] -9.7% | [2] 10.1% | [3] -1.3% | [4] -25.8% | [5] 0.8% | [6] -9.9%

CCCCNC(=O)c1cc2c(cc1Cl)Sc1nccn1S2(=O)=O
inactive: [1] -1.1% | [2] -0.3% | [3] 1.35% | [4] 9.2% | [5] 43.9% | [6] 28.6%

Sc1ccccc1N=Cc1ccc(C=Nc2ccccc2S)cc1
inactive: [1] -15.8% | [2] -8.05% | [3] 7.1% | [4] 18.8% | [5] 4.45% | [6] -3.75%

CCOC(=O)CC1NC(=O)CNC1=O (configuration not stated)
inactive: [1] -9.2% | [2] 2.1% | [3] 5.3% | [4] -5% | [5] -1.65% | [6] -13.2%

N#CSCC(Cl)=CCl (mixture of isomers)
inactive: [1] 2.95% | [2] 0.95% | [3] -4.4% | [4] 12.5% | [5] 0.5% | [6] -19.6%

CCOC(=O)C(=CNC(=S)Nc1cc(C)ccc1C)C(=O)OCC
inactive: [1] -12.8% | [2] -38.5% | [3] -14.1% | [4] -19.1% | [5] -16.7% | [6] -1.85%

COC(=O)CC(CC(=O)OC)N1CC=CC1
inactive: [1] -12.9% | [2] 10.5% | [3] -5.95% | [4] -15.1% | [5] 5.35% | [6] 31.6%

COc1ccc(OC)c(C#N)c1C#N (tested in a mixture with another compound)
inactive: [1] -25.1% | [2] 5.9% | [3] -0.15% | [4] -41.5% | [5] -3.35% | [6] -6.75%

CCOC(=O)Nc1cc(C(F)(F)F)ccc1F
inactive: [1] -14.8% | [2] -16.2% | [3] -14% | [4] -43.9% | [5] 3.95% | [6] -7.1%

CC12CS(=O)(=O)CC1O2 (configuration not stated)
inactive: [1] 1.65% | [2] 3.25% | [3] 2.2% | [4] 1.9% | [5] 2.2% | [6] -13.4%

COCC1(c2ccccc2)NC(=O)N(C)C1=O (configuration not stated)
inactive: [1] -3.05% | [2] -2.15% | [3] -1.35% | [4] -9.15% | [5] -7.35% | [6] -2%

c1ccc(C2=NC(c3ccccc3)(c3ccccc3)N=C2c2ccccc2)cc1
inactive: [1] 2.75% | [2] 10.7% | [3] -11.2% | [4] -10.1% | [5] -8.55% | [6] 2.5%

COc1ccc2c(c1)OC(=O)C(S(=O)(=O)c1ccccc1)C2 (configuration not stated)
inactive: [1] 6.25% | [2] 14.6% | [3] 6.65% | [4] -3.55% | [5] 1.2% | [6] 7.55%

O=C(c1nc2cc([N+](=O)[O-])ccc2[nH]c1=O)C(O)c1ccco1 (configuration not stated)
inactive: [1] -8.65% | [2] -25.4% | [3] -25.2% | [4] 13.9% | [5] -35% | [6] -6.35%
